This note sets out measurements from article PMC11006913.

Holding throughout (test): PBM; 200 nM protein, PBS
What all share (conditions): dsDNA, one strand shown

In assay [1] the target is ALX1 (Homo sapiens, UniProt Q15699 118-204, L144V).
For assay [2], the target named is ALX1 (Homo sapiens, UniProt Q15699 118-204, L144R).
Assay [3] concerns the target ALX1 (Homo sapiens, UniProt Q15699 118-204).
Assay [4] addresses ALX3 (Homo sapiens, UniProt O95076 139-225, N203Q).
For assay [5], the target named is HOXD13 (Homo sapiens, UniProt P35453 263-343, T313R).
In assay [6] the target is HOXD13 (Homo sapiens, UniProt P35453 263-343).
The target of assay [7] is ALX3 (Homo sapiens, UniProt O95076 139-225).
For assay [8], the target named is ALX3 (Homo sapiens, UniProt O95076 139-225, L168Q).
Assay [9] addresses HOXD13 (Homo sapiens, UniProt P35453 263-343, T313A).
In assay [10] the target is ALX3 (Homo sapiens, UniProt O95076 139-225, L168V).
Assay [11] concerns the target ALX3 (Homo sapiens, UniProt O95076 139-225, N203S).

Chain of ALX1 (Homo sapiens, UniProt Q15699 118-204) (Q15699 118-204): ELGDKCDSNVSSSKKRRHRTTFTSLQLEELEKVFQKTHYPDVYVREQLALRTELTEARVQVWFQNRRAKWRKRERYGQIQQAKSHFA
Chain of ALX3 (Homo sapiens, UniProt O95076 139-225, N203Q) (O95076 139-225 N203Q): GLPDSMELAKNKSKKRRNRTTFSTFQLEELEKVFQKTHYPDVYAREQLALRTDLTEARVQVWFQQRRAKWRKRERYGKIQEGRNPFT
Chain of ALX1 (Homo sapiens, UniProt Q15699 118-204, L144V) (Q15699 118-204 L144V): as the sequence (Q15699 118-204) above, with L27V counted along it
Chain of ALX1 (Homo sapiens, UniProt Q15699 118-204, L144R) (Q15699 118-204 L144R): as the sequence (Q15699 118-204) above, with L27R counted along it
Chain of ALX3 (Homo sapiens, UniProt O95076 139-225, L168Q) (O95076 139-225 L168Q): as the sequence (O95076 139-225 N203Q) above, with L30Q, Q65N counted along it
Chain of ALX3 (Homo sapiens, UniProt O95076 139-225, L168V) (O95076 139-225 L168V): as the sequence (O95076 139-225 N203Q) above, with L30V, Q65N counted along it
Chain of HOXD13 (Homo sapiens, UniProt P35453 263-343, T313A) (P35453 263-343 T313A): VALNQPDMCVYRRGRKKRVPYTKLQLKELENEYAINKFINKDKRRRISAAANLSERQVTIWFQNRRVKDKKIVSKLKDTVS
Chain of ALX3 (Homo sapiens, UniProt O95076 139-225) (O95076 139-225): as the sequence (O95076 139-225 N203Q) above, with Q65N counted along it
Chain of HOXD13 (Homo sapiens, UniProt P35453 263-343, T313R) (P35453 263-343 T313R): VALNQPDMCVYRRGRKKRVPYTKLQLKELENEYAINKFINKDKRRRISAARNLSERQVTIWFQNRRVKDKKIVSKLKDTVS
Chain of ALX3 (Homo sapiens, UniProt O95076 139-225, N203S) (O95076 139-225 N203S): as the sequence (O95076 139-225 N203Q) above, with Q65S counted along it
Chain of HOXD13 (Homo sapiens, UniProt P35453 263-343) (P35453 263-343): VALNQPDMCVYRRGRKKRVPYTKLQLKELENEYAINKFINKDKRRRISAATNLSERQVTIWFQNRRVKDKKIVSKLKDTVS

CAACGGAG: the binding signal in assay [1] was 6.43 upbm affinity estimate (log intensity, higher = more binding, comparable within an allelic series); in assay [2], 6.49 upbm affinity estimate (log intensity, higher = more binding, comparable within an allelic series); in [3], 6.47 upbm affinity estimate (log intensity, higher = more binding, comparable within an allelic series).
With AGTTAGCC, the binding signal in [1] was 7.87 upbm affinity estimate (log intensity, higher = more binding, comparable within an allelic series); in [2], 7.7 upbm affinity estimate (log intensity, higher = more binding, comparable within an allelic series); in assay [3], 8.29 upbm affinity estimate (log intensity, higher = more binding, comparable within an allelic series).
Turning to ACATAATA, the binding signal was 9.56 upbm affinity estimate (log intensity, higher = more binding, comparable within an allelic series) in [1]; 9.39 upbm affinity estimate (log intensity, higher = more binding, comparable within an allelic series) in [2]; 9.89 upbm affinity estimate (log intensity, higher = more binding, comparable within an allelic series) in [3].
As for AAATGGGA, the binding signal in assay [1] is 8.33 upbm affinity estimate (log intensity, higher = more binding, comparable within an allelic series); in assay [2] it was 8.01 upbm affinity estimate (log intensity, higher = more binding, comparable within an allelic series); in assay [3] it was 8.46 upbm affinity estimate (log intensity, higher = more binding, comparable within an allelic series).
CGCCGAGA: the binding signal in [1] is 6.15 upbm affinity estimate (log intensity, higher = more binding, comparable within an allelic series); in assay [2] it was 6.32 upbm affinity estimate (log intensity, higher = more binding, comparable within an allelic series); in [3] it was 6.31 upbm affinity estimate (log intensity, higher = more binding, comparable within an allelic series).
For CGGACGGA, the binding signal in [1] is 6.3 upbm affinity estimate (log intensity, higher = more binding, comparable within an allelic series); in assay [2], 6.37 upbm affinity estimate (log intensity, higher = more binding, comparable within an allelic series); in [3] it was 6.28 upbm affinity estimate (log intensity, higher = more binding, comparable within an allelic series).
Turning to ACGATTAC, the binding signal is 8.4 upbm affinity estimate (log intensity, higher = more binding, comparable within an allelic series) in assay [1]; 8.26 upbm affinity estimate (log intensity, higher = more binding, comparable within an allelic series) in [2]; 8.62 upbm affinity estimate (log intensity, higher = more binding, comparable within an allelic series) in [3].
For AAATGATG, the binding signal was 8.1 upbm affinity estimate (log intensity, higher = more binding, comparable within an allelic series) in [1]; 8.04 upbm affinity estimate (log intensity, higher = more binding, comparable within an allelic series) in [2]; 8.35 upbm affinity estimate (log intensity, higher = more binding, comparable within an allelic series) in [3].
As to AGCAATAT, the binding signal is 8.17 upbm affinity estimate (log intensity, higher = more binding, comparable within an allelic series) in assay [1]; 8.11 upbm affinity estimate (log intensity, higher = more binding, comparable within an allelic series) in assay [2]; 8.09 upbm affinity estimate (log intensity, higher = more binding, comparable within an allelic series) in assay [3].
On to CACTATTA, for which the binding signal in [1] is 9.26 upbm affinity estimate (log intensity, higher = more binding, comparable within an allelic series); in assay [2] it was 9.02 upbm affinity estimate (log intensity, higher = more binding, comparable within an allelic series); in assay [3] it was 9.61 upbm affinity estimate (log intensity, higher = more binding, comparable within an allelic series).
As to GAGGAGCC, the binding signal in [1] was 6.5 upbm affinity estimate (log intensity, higher = more binding, comparable within an allelic series); in assay [2], 6.54 upbm affinity estimate (log intensity, higher = more binding, comparable within an allelic series); in assay [3], 6.27 upbm affinity estimate (log intensity, higher = more binding, comparable within an allelic series).
As for CCGAGAGC, the binding signal in assay [1] is 6.61 upbm affinity estimate (log intensity, higher = more binding, comparable within an allelic series); in assay [2] it was 6.63 upbm affinity estimate (log intensity, higher = more binding, comparable within an allelic series); in assay [3], 6.63 upbm affinity estimate (log intensity, higher = more binding, comparable within an allelic series).
As for ATAACTCC, the binding signal is 8.41 upbm affinity estimate (log intensity, higher = more binding, comparable within an allelic series) in assay [1]; 8.38 upbm affinity estimate (log intensity, higher = more binding, comparable within an allelic series) in assay [2]; 8.38 upbm affinity estimate (log intensity, higher = more binding, comparable within an allelic series) in assay [3].
For the sequence GCACCAGC, the binding signal in assay [1] was 6.41 upbm affinity estimate (log intensity, higher = more binding, comparable within an allelic series); in assay [2] it was 6.46 upbm affinity estimate (log intensity, higher = more binding, comparable within an allelic series); in assay [3], 6.19 upbm affinity estimate (log intensity, higher = more binding, comparable within an allelic series).
With CTCCTAGC, the binding signal in assay [1] is 6.62 upbm affinity estimate (log intensity, higher = more binding, comparable within an allelic series); in [2], 6.57 upbm affinity estimate (log intensity, higher = more binding, comparable within an allelic series); in assay [3] it was 6.52 upbm affinity estimate (log intensity, higher = more binding, comparable within an allelic series).
For CAAATTTG, the binding signal in assay [1] was 9.35 upbm affinity estimate (log intensity, higher = more binding, comparable within an allelic series); in assay [2] it was 9 upbm affinity estimate (log intensity, higher = more binding, comparable within an allelic series); in [3], 9.69 upbm affinity estimate (log intensity, higher = more binding, comparable within an allelic series).
As to CGTATAAG, the binding signal in assay [1] was 8.14 upbm affinity estimate (log intensity, higher = more binding, comparable within an allelic series); in assay [2], 8.05 upbm affinity estimate (log intensity, higher = more binding, comparable within an allelic series); in [3] it was 8.12 upbm affinity estimate (log intensity, higher = more binding, comparable within an allelic series).
Turning to AGCCACAG, the binding signal in [1] is 6.62 upbm affinity estimate (log intensity, higher = more binding, comparable within an allelic series); in [2], 6.52 upbm affinity estimate (log intensity, higher = more binding, comparable within an allelic series); in [3], 6.67 upbm affinity estimate (log intensity, higher = more binding, comparable within an allelic series).
On to CCTTGGCG, for which the binding signal was 6.13 upbm affinity estimate (log intensity, higher = more binding, comparable within an allelic series) in assay [1]; 6.15 upbm affinity estimate (log intensity, higher = more binding, comparable within an allelic series) in [2]; 6.14 upbm affinity estimate (log intensity, higher = more binding, comparable within an allelic series) in [3].
In the case of CGGGTTCC, the binding signal was 6.36 upbm affinity estimate (log intensity, higher = more binding, comparable within an allelic series) in assay [1]; 6.23 upbm affinity estimate (log intensity, higher = more binding, comparable within an allelic series) in assay [2]; 6.28 upbm affinity estimate (log intensity, higher = more binding, comparable within an allelic series) in assay [3].
As for GCTGGCAC, the binding signal in [1] was 6.46 upbm affinity estimate (log intensity, higher = more binding, comparable within an allelic series); in [2] it was 6.45 upbm affinity estimate (log intensity, higher = more binding, comparable within an allelic series); in [3], 6.58 upbm affinity estimate (log intensity, higher = more binding, comparable within an allelic series).
With AATCCACA, the binding signal was 8.17 upbm affinity estimate (log intensity, higher = more binding, comparable within an allelic series) in assay [1] and 8.4 upbm affinity estimate (log intensity, higher = more binding, comparable within an allelic series) in [3].
On to CATAATAA, for which the binding signal in [4] is 8.54 upbm affinity estimate (log intensity, higher = more binding, comparable within an allelic series).
AATATTTA: the binding signal in assay [1] is 9.37 upbm affinity estimate (log intensity, higher = more binding, comparable within an allelic series); in assay [2] it was 9.47 upbm affinity estimate (log intensity, higher = more binding, comparable within an allelic series); in [3] it was 9.54 upbm affinity estimate (log intensity, higher = more binding, comparable within an allelic series).
As for ACTTATTA, the binding signal in assay [4] was 8.57 upbm affinity estimate (log intensity, higher = more binding, comparable within an allelic series).
With GTCCAGAC, the binding signal is 6.53 upbm affinity estimate (log intensity, higher = more binding, comparable within an allelic series) in assay [1]; 6.49 upbm affinity estimate (log intensity, higher = more binding, comparable within an allelic series) in [2]; 6.42 upbm affinity estimate (log intensity, higher = more binding, comparable within an allelic series) in [3].
With ATATTGTC, the binding signal is 8.09 upbm affinity estimate (log intensity, higher = more binding, comparable within an allelic series) in [1]; 8.02 upbm affinity estimate (log intensity, higher = more binding, comparable within an allelic series) in [2]; 8 upbm affinity estimate (log intensity, higher = more binding, comparable within an allelic series) in [3].
For the sequence AAGGCGTG, the binding signal was 6.54 upbm affinity estimate (log intensity, higher = more binding, comparable within an allelic series) in assay [1]; 6.5 upbm affinity estimate (log intensity, higher = more binding, comparable within an allelic series) in [2]; 6.55 upbm affinity estimate (log intensity, higher = more binding, comparable within an allelic series) in assay [3].
Regarding CCGACGCG, the binding signal is 6.16 upbm affinity estimate (log intensity, higher = more binding, comparable within an allelic series) in [1]; 6.27 upbm affinity estimate (log intensity, higher = more binding, comparable within an allelic series) in [2]; 6.71 upbm affinity estimate (log intensity, higher = more binding, comparable within an allelic series) in assay [3].
As for ATTAAAAT, the binding signal in assay [4] was 8.53 upbm affinity estimate (log intensity, higher = more binding, comparable within an allelic series); in assay [5], 10.6 upbm affinity estimate (log intensity, higher = more binding, comparable within an allelic series); in assay [6] it was 11.4 upbm affinity estimate (log intensity, higher = more binding, comparable within an allelic series); in assay [7], 11.2 upbm affinity estimate (log intensity, higher = more binding, comparable within an allelic series); in assay [8] it was 9.54 upbm affinity estimate (log intensity, higher = more binding, comparable within an allelic series); in assay [9], 11.4 upbm affinity estimate (log intensity, higher = more binding, comparable within an allelic series). For the same sequence, the binding signal in [10] was 9.23 upbm affinity estimate (log intensity, higher = more binding, comparable within an allelic series); in [11] it was 8.6 upbm affinity estimate (log intensity, higher = more binding, comparable within an allelic series).
On to GCTTCGAC, for which the binding signal in assay [4] was 7.77 upbm affinity estimate (log intensity, higher = more binding, comparable within an allelic series); in assay [5] it was 9.46 upbm affinity estimate (log intensity, higher = more binding, comparable within an allelic series); in assay [6], 9.32 upbm affinity estimate (log intensity, higher = more binding, comparable within an allelic series); in assay [7], 7.65 upbm affinity estimate (log intensity, higher = more binding, comparable within an allelic series); in assay [8], 7.79 upbm affinity estimate (log intensity, higher = more binding, comparable within an allelic series); in assay [9] it was 9.54 upbm affinity estimate (log intensity, higher = more binding, comparable within an allelic series). The binding signal in [10] is 7.79 upbm affinity estimate (log intensity, higher = more binding, comparable within an allelic series); in [11] it was 7.83 upbm affinity estimate (log intensity, higher = more binding, comparable within an allelic series).
